Rab9 promoter act = activators of Rab9 promoter; AID 485297; Potency, µM (highest dose often 9.22 µM), for inactives: top-dose activation, negative = inhibition, hits mostly activators; Huh7 Rab9 promoter-luciferase reporter, luminescence, 24 h; hit rate 2.8% among 320,000; also: % of control where 0% means no effect; nearly all actives have a fitted effect of over 60% in size
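Luminescence read-out: Huh7 cells stably expressing Rab9-luciferase, treated 24 h with compound at 37 °C, then lysed with luciferase reagent for 10 min at ambient before reading.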
FLuc counter = counter-screen for miR-21 project: firefly luciferase inhibitors or activators; Potency, µM (titrated, usually from 57.5 µM), for inactives: at the highest dose activity change, negative = inhibition, most hits filed as inhibitors; purified FLuc, Km substrates, luminescence inhibition; hit rate 6.9% among 360,000;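 also: plate controls were vehicle for no effect and reference inhibitor for full effect; nearly all actives have a fitted effect of over 55% in size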
Target sequence (P08659 whole entry, looked up): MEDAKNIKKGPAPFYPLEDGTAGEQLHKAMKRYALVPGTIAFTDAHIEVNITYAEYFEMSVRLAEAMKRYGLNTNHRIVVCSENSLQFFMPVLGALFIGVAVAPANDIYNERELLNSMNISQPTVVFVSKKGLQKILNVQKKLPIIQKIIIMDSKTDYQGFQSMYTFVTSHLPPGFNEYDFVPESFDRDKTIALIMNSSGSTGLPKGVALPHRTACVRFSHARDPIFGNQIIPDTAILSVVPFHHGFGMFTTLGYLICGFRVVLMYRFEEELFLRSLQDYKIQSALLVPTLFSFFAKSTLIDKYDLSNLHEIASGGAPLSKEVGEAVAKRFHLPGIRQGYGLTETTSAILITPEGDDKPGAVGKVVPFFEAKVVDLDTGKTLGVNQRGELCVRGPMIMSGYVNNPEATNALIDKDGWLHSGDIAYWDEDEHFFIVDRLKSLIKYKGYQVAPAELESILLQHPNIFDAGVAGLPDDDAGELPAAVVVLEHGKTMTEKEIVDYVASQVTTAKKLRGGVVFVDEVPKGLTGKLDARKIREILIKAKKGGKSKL
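Purified P. pyralis luciferase (10nM final) with 10uM D-luciferin and 10uM ATP (Km levels) in 50mM Tris acetate pH 7.5, 10mM Mg acetate, 0.01% Tween-20, 0.05% BSA; qHTS 6-point titration, ~60 µM downward; luminescence read.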
ELG1 genotox = genotoxicity induction in ELG1-luciferase HEK293T cells; HEK293T ELG1-luciferase reporter, luminescence, 16 h; Potency, µM (series often up to 46 µM), for the others: at the highest dose activity change, positive = activation, actives largely listed as activators; hit rate 1.3% among 330,000; also: % of control where 0% means no effect; nearly all actives have a fitted effect of over 60% in size
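Cells (2,000/well) expressing the ELG1-luciferase fusion are dosed by pin tool and kept 16 hr at 37 °C, 5% CO2. Signal comes from ONE-Glo luciferase reagent after 30 min at room temperature.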
NPC1 promoter act = activates the NPC1 promoter. Potency, µM (highest dose often 9.22 µM), inactives show at the highest dose activation, hits mostly activators. AID 485313. hit rate 2.4% among 320,000. Huh7 NPC1 promoter luciferase reporter, 24 h; also: % of control where 0% means no effect; nearly all actives have a fitted effect of over 60% in size
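In 1536-well qHTS, Huh7 cells harboring an NPC1 promoter–luciferase construct received compound for 24 h; activation was quantified by luminescence following luciferase reagent addition.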
SMN2 splice enh = SMN2 splice variant enhancement. AID 1458. HEK293 SMN2-luciferase splicing reporter, luminescence, 30-36 h. hit rate 2.8% among 210,000. Potency, µM (top dose mostly 46.1 µM), without a hit: top-dose activity change, positive = activation, most hits filed as activators; also: % of control where 0% means no effect; nearly all actives have a fitted effect of over 55% in size
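HEK293 cells carry an SMN2 minigene-luciferase reporter in which exon 7 inclusion puts luciferase in frame. Cells were seeded at 2000 cells/well, attached for 10-12 hours, then exposed to compounds for 30-36 hours at 37C before ONE-Glo luminescence.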
Active calls of the source: *; ? = inconclusive; · = no result given; [ ] = another dose, or the depositor's remark. Shown are actives, neighbours in structure and some others; about 7.4% of the full set was active somewhere. Calls follow the shape of the dose curve; as a rule, active = well fitted curve in the direction sought with a large enough effect; inconclusive = small, poorly fitted or top-dose-only effect, or another doubt; inactive = no such curve, though single readings can be large; an effect the other way counts as inactive or inconclusive. Potency is read from the fitted curve at half-maximal effect.

SMILES | Rab9 promoter act | FLuc counter | ELG1 genotox | NPC1 promoter act | SMN2 splice enh
Cc1cc(C(=O)COC(=O)Cn2c(C(F)(F)F)nc3ccccc32)c(C)n1Cc1ccco1 | 7% | 21µM* | 5% | 0% | 0%
Cc1ccc(C(=O)O/N=C/c2c(C(F)(F)F)nn(C)c2Sc2ccc(Cl)cc2)cc1 | 3% | ? | -20% | 0% | -46%
O=C(c1ccc(Cl)c(S(=O)(=O)N2CCCCC2)c1)N1CCCC(C(F)(F)F)C1 (stereo not drawn) | -8% | 3% | 1% | -2% | ·
Cc1c(Cl)cccc1NC(=O)CNC(=O)C1CCN(C(=O)Nc2ccccc2)CC1 | 3% | -3% | -1% | -2% | ·
C=C1C2=CC(=O)OC(c3ccoc3)[C@]2(C)CCC1[C@]1(C)C=CC(=O)C(C)(C)C1CC(=O)OC (stereo partly drawn) | · | · | · | · | -2%
COc1cc2ccccc2cc1C(=O)Nc1ccc2oc(-c3cccc(Cl)c3Cl)nc2c1 | · | -2% | · | · | 29%
CSc1ccc(C2Nc3cccc4cccc(c34)N2)cc1 | 20% | 21µM* | -2% | ? | ·
CCOC(=O)C1=C(C)NC(C)=C(C(=O)OCC)C1/C=C/c1ccccc1 | -5% | 5% | ? | 0% | 12%
Cc1oc(C(=O)O)cc1COc1ccc2c3c(c(=O)oc2c1C)CCC3 | ? | 27µM* | ? | 19% | ?
COc1ccc(OCC(=O)N2CCN(S(=O)(=O)c3ccccc3[N+](=O)[O-])CC2)cc1 | 4% | -4% | -10% | -5% | -4%
COc1ccccc1-n1c(=O)oc2ccc(Cl)cc2c1=O | 4% | 13µM* | 6% | ? | ·
Cc1nn(-c2ccccc2)c(Cl)c1/C=N/NC(=O)c1ccccc1NS(=O)(=O)c1cccs1 | 0% | 12µM* | -2% | 0% | -36%
Cc1ccc2c(Cl)c(C(=O)Nc3ccc4c(c3)OCO4)sc2c1 | 2µM* | -28% | 18% | ? | ?
COc1cc2c(cc1O)[C@@H](c1cc(O)c(O)c(OC)c1)[C@@](O)(C(=O)O)[C@@H](CO)[C@@H]2O | · | · | · | · | -6%[9.22 µM]
O=C(Nc1ccc(NC(=O)c2ccco2)c(Cl)c1)c1ccccc1 | ? | ? | ? | 25% | ·
CN1CCN(c2ccc(NC(=O)c3ccc4ccccc4c3)cc2)CC1 | 0.56µM* | 1.9µM* | 1.8µM* | 0.32µM* | ·
Cc1cnn(Cc2cccnc2)c1N | -1% | 0% | 3% | -4% | ·
COCCCC1CCN(C(=O)c2cc(COc3cc(C)ccc3C)on2)CC1 | 3.5µM* | 12µM* | ? | 2.5µM* | ·
Cc1cc(C(=O)N(C)C)sc1-c1ccccc1 | 28% | 21µM* | ? | ? | 10µM*
COCCOc1ccc(C(F)(F)F)cc1NC(=O)CN1C(=O)NC2(CCc3ccccc32)C1=O (stereo not drawn) | 0% | 1% | 13% | 4% | ·
CCN(CC)CCCN1C=C2C(=O)C(C)(OC(=O)c3cccs3)C(=O)C=C2C=C1CCCC(=O)OC (stereo not drawn) | · | · | · | · | -10%[9.22 µM]
O=C(Nc1ccc(-c2csnn2)cc1)C(Cl)(Cl)Cl | 0% | -19% | 0% | 4% | ·
CCCCn1nc2cc(C(=O)N[C@H](C)C3CCCCC3)ccc2c1OCC | -1% | -1% | -4% | -1% | -36%
Cc1cc(C(=O)COC(=O)[C@H](C)NC(=O)c2ccco2)c(C)n1Cc1ccco1 | 5% | 7.6µM* | 5% | -2% | 4%
Cc1ccc(S(=O)(=O)Nc2ccc3c(c2)c2c(n3S(=O)(=O)c3ccc(C)cc3)CCCC2=O)cc1 | -6% | 4% | 0% | 1% | -5%
SMILES | Rab9 promoter act | FLuc counter | ELG1 genotox | NPC1 promoter act | SMN2 splice enh
CCc1c(C)c(C#N)c2[nH]c3ccccc3n2c1=S | -28% | -14% | -9% | -27% | ·
COc1ccc(Cl)cc1S(=O)(=O)NCc1ccc2c(c1)CCN2C(=O)c1cccc(C)c1 | · | 3% | · | · | ·
Cc1ccc(S(=O)(=O)Nc2ccccc2C=O)cc1 | · | · | · | · | -20%[9.22 µM]
COCCCn1c(=S)[nH]c2sc3c(c2c1=O)CCCC3 | -4% | 19µM* | -8% | -3% | ·
COc1ccccc1CCNC(=O)c1ccc(NC(=O)CC2SC(N3CCCC3)=NC2=O)cc1 (stereo not drawn) | 1% | -3% | -9% | -1% | ·
Oc1ccc(-c2csc(-c3cccnc3)n2)c(O)c1 | ? | 3µM* | ? | ? | ?
Cc1cccc(C)c1NC(=O)CN(C)C(=O)c1ccccc1OCc1ccc(F)cc1 | -1% | 2% | -13% | 0% | ·
CCOc1ccc(/C=C2\SC(=S)N(CCC(=O)N(CCO)c3ccccc3)C2=O)cc1 | -10% | 9.5µM* | -6% | 0% | ·
COCCN1CCN(Cc2ccc(C(=O)NC(C)C)cc2)C(=O)C1=O | · | 0% | · | · | ·
CCCCN(CC(=O)NCc1ccc(F)cc1)C(=O)c1ccco1 | -6% | 3% | -7% | -3% | 1%
CCN(C(=O)COC(=O)c1cc(-c2ccc3cc(OC)ccc3c2)nc2ccccc12)C1CCS(=O)(=O)C1 (stereo not drawn) | 0.35µM* | 0.85µM* | 12% | 0.89µM* | ?
O=C(CCCc1cccs1)Nc1nc2c(s1)CCCC2 | ? | 24µM* | ? | ? | 16µM*
Cc1cc(/C=N/NC(N)=O)c(C)n1-c1ccc(F)cc1 | -1% | -10% | 4% | 0% | -28%
COc1ccccc1CP(=O)(c1ccccc1)c1ccccc1 | -5% | 4% | -5% | -2% | ·
CN(C)c1ccc(CNC(=O)C2(C)C=CCN2C(=O)c2ccccc2)cc1 (stereo not drawn) | · | · | · | · | 16µM*
Cc1cc(Cl)c2oc(C(=O)N3CCN(c4cccc(C)n4)CC3)c(C)c2c1 | ? | 15µM* | ? | 3.5µM* | ·
O=[N+]([O-])c1cccc(Cl)c1Cl | · | · | · | · | -4%
COc1ccc(-n2cnc3ccccc32)cc1 | 3% | ? | -15% | 4% | -10%
CC1=NN(C(N)=S)C(=O)C1N=Nc1ccc(C)c(Br)c1 (stereo not drawn) | 1.3µM* | 1.7µM* | 5.2µM* | 1.8µM* | ·
Cc1ccc(-c2cc(-c3nnc(SCC(=O)NCC(C)C)n3N)c3ccccc3n2)cc1 | 4% | 17µM* | 1% | 23% | 4%
CCN(CC)c1ccc(C(=O)Nc2cccc(F)c2)cc1 | 1.1µM* | ? | ? | 0.79µM* | 8.9µM*
Clc1cccc(CNc2cc(-c3ccccc3)nc3nncn23)c1 | · | -1% | · | · | 1%
Cc1ccccc1-c1noc(C2CCCCC2)n1 | 9% | 17µM* | 13% | -1% | -6%
CCOC(=O)N/N=C1\CCc2ccccc21 | 29% | ? | ? | 26% | 16µM*
N#Cc1c(-n2ncnc2-c2ccc(F)cc2)sc2c1CCCCC2 | · | 0.43µM* | · | · | -11%
COc1ccc(C(=O)N/N=C(\c2ccccc2)c2ccccn2)cc1 | -39% | ? | ? | -19% | -67%
O=C(NC1CCCN(CCc2ccccc2)C1)C1CCCC1 (stereo not drawn) | 0% | 0% | 1% | 0% | ·
O=C(c1ccco1)N1CCC2(CC1)CCN(c1ccncc1)CC2 | · | · | · | · | -43%
COc1ccc(NC(=O)C(CCS(C)(=O)=O)N2C(=O)c3ccccc3C2=O)cc1 (stereo not drawn) | 0% | 6% | 6% | -1% | -1%

Assay outcomes: PubChem BioAssay, National Center for Advancing Translational Sciences (NCATS)
